Sampled rows, rich in hits. Any-hit rate of the full collection: about 1.4%.
PINK1 modulator: A Quantitative High throughput Screen to Identify Chemical Modulators of PINK1 Expression. AID 624263, 2012. Potency, µM (top dose mostly 76.6 µM), for the others: at the top dose activation (PINK1 increase), usual class: activators. PINK1 immunofluorescence, high-content cytometry, 24 h. 0.2% of 410,000 active; active = well fitted activation curve with a large enough effect; inconclusive = small, poorly fitted or top-dose-only effect; cell line not stated here; note: potency is the fitted concentration of half-maximal effect; % of control where 0% means no effect; nearly all actives have a fitted effect of over 65% in size
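PINK1 protein, normally rapidly degraded, was detected by immunofluorescence after 24 hour compound treatment of a stable cell line. Titration data (5 concentrations) came from laser-scanning cytometry, with CCCP-treated wells as controls.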
Mm-Cpn inhibitor: Inhibitors of TCP-1 ring complex (TRiC) of Methanococcus maripaludis (MmCpn): qHTS; AID 504842, 2011; 0.031% of 330,000 active; purified Mm-Cpn ATPase, ADP Transcreener TR-FRET; Potency, µM (doses to about 76.9 µM), for the others: at the top dose activity, negative = inhibition, hits mostly inhibitors; Chaperonin Mm-Cpn (Methanococcus maripaludis); note: potency is the fitted concentration of half-maximal effect; % is set by controls: 0 for no effect and ±100 for the full control effect; nearly all actives have a fitted effect of over 80% in size
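Inhibition of chaperonin ATP hydrolysis is measured as reduced ADP production, detected by competitive TR-FRET in which signal falls with ADP. Final enzyme 25 nM and ATP 10 uM, reacted 30 min at 37°C.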
12-LOX inh: Primary qHTS assay for inhibitors of human arachidonate 12S-lipoxygenase (ALOX12): Round 2. Polyunsaturated fatty acid lipoxygenase ALOX12 (Homo sapiens), P18054. purified 12hLO, xylenol orange hydroperoxide absorbance. Potency, µM (titrated, usually from 108 µM), for the others: at the highest dose activity change, negative = inhibition, hits mostly inhibitors. 1.1% of 580,000 active; note: potency is the fitted concentration of half-maximal effect; % is set by controls: 0 for no effect and ±100 for the full control effect
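Hydroperoxide product was detected by ferrous iron/xylenol orange as the 573 to 405 nm absorbance ratio. Arachidonic acid at 40 uM (final) was turned over for 30 min at room temperature by 150 nM human 12hLO, pH 7.0 Hepes buffer, after 15 min compound preincubation.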
p53 reactivation: qHTS assay for re-activators of p53 using a Luc reporter; 0.063% of 320,000 active; Potency, µM (top dose mostly 92.2 µM), inactives show top-dose activity change, positive = activation, hits mostly activators; AID 504706, 2011; H1299 p53-A138V BP100-luciferase reporter, luminescence, 24 h; note: potency is the fitted concentration of half-maximal effect; % of control where 0% means no effect; nearly all actives have a fitted effect of over 45% in size
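H1299 (p53-null), stable ts p53-A138V + BP100-Luc; 1000 cells/well, Opti-MEM/10% FBS; cpd 4 pt, 1:5; 24 h, 37 deg C, 5% CO2; detection reagent 10 min RT; luminescence.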
CCT modulator: High-Throughput Screening for Modulators of Cytosolic Chaperonin Activity. purified chaperonin ATPase assay, HTRF ADP detection, 30 min. activity change, % (test concentration not listed), hits read low. 0.3% of 360,000 active. AID 651819, 2012; in the data active = activity change below about -30%; note: % is set by controls: 0 for no effect and ±100 for the full control effect
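Enzyme 40 or 20 nM (batch-dependent) in Tris pH 7.4/KCl/MgCl2/DTT; cpd 76 uM single point; ATP 10 uM; 30 min 37 °C; Transcreener ADP HTRF detection, 30 min RT; ratio 665/615.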
ASM inhibitor: Inhibitors of Secretory Acid Sphingomyelinase (S-ASM): qHTS | Sphingomyelin phosphodiesterase (Homo sapiens), P17405 | placental ASM, HMU-PC fluorogenic substrate, 60 min | Potency, µM (doses to about 57.5 µM), inactives show top-dose activity change, negative = inhibition, usual class: inhibitors | 0.006% of 340,000 active; note: potency is the fitted concentration of half-maximal effect
Target sequence (P17405 47-631 limits assumed): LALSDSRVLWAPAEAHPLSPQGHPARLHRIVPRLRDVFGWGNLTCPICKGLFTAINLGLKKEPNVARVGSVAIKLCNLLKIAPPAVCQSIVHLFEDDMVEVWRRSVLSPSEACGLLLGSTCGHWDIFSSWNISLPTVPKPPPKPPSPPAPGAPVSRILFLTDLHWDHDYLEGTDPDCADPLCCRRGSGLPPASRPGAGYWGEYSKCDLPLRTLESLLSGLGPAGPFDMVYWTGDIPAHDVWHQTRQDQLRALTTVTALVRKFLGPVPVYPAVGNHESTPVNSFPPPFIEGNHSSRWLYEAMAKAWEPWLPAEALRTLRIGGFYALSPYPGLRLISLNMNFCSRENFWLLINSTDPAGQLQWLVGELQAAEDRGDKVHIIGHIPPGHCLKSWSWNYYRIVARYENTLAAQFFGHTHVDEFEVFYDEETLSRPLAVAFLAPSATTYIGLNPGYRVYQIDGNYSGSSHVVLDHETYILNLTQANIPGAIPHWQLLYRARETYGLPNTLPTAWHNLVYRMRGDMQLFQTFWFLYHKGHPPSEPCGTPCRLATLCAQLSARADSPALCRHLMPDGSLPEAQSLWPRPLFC
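qHTS format. ASM enzyme prepared from human placenta hydrolyses the fluorogenic substrate HMU-PC0 (9 uM final) over 60 min at 37 °C after a 10 min compound preincubation.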
Starred values were filed as active, the others as inactive; [ ] = remark or other dose. Unless noted, calls come from the whole dose curve; as a rule, active = well fitted curve in the direction sought with a large enough effect; inconclusive = small, poorly fitted or top-dose-only effect, or another doubt; inactive = no such curve, though single readings can be large; an effect the other way counts as inactive or inconclusive.

What do the screens show for `S=C(NCCc1ccccc1)N/N=C/c1c(Cl)cccc1Cl`?
PINK1 modulator: 4%; Mm-Cpn inhibitor: 1%; 12-LOX inh: 40µM*; p53 reactivation: 6%; CCT modulator: 0; ASM inhibitor: -9%

How did Cc1ccc(CN(C(=O)CCCc2cccs2)C2CC2)cc1 do in these assays?
12-LOX inh: 8.9µM*

How did O=S(=O)(c1ccccc1)N1CCN(Cc2c(O)ccc3ccccc23)CC1 do in these assays?
PINK1 modulator: 1%; Mm-Cpn inhibitor: 0%; 12-LOX inh: 7.1µM*; p53 reactivation: 1%; CCT modulator: 1; ASM inhibitor: 1%

How did COc1ccc(CCC(=O)Nc2cccc(S(=O)(=O)N3CCOCC3)c2)cc1OC do in these assays?
PINK1 modulator: 3%; Mm-Cpn inhibitor: 0%; 12-LOX inh: -2%; p53 reactivation: 4%; CCT modulator: -3; ASM inhibitor: 0%

How did Cc1cc(Br)cn2c(Cc3ccsc3)c(C(C)(C)C)nc12 do in these assays?
PINK1 modulator: 2%; 12-LOX inh: 35µM*; CCT modulator: -1

Results for S=C(c1cn(CCOc2cccc3ccccc23)c2ccccc12)N1CCCC1 ?
PINK1 modulator: 28µM*; Mm-Cpn inhibitor: 50µM*; 12-LOX inh: inconclusive; p53 reactivation: 1%; CCT modulator: -1

Results for COc1cc(-c2onc(C)c2C(=O)NCCCc2ccccc2)cc(OC)c1OC ?
12-LOX inh: 20%

What do the screens show for `COc1cc(Cl)ccc1-c1cccc(COc2cnc3c(ccn3CC(=O)O)c2)c1`?
12-LOX inh: 63µM*

What do the screens show for `CCC1CCCCN1CCNC(=O)C1CCN(S(=O)(=O)c2cccc3nsnc23)CC1` (configuration not stated)?
PINK1 modulator: -2%; Mm-Cpn inhibitor: 0%; 12-LOX inh: 8%; p53 reactivation: 4%; CCT modulator: -74*; ASM inhibitor: -1%

How did CCOC(=O)c1c(C)nc2ccccc2c1C do in these assays?
PINK1 modulator: 4%; Mm-Cpn inhibitor: 0%; 12-LOX inh: inconclusive; p53 reactivation: -2%; CCT modulator: 0; ASM inhibitor: 1%

What do the screens show for `COc1ccc(NS(=O)(=O)c2cc(C(=O)N3CCCCC3)cs2)cc1`?
12-LOX inh: -44%

What do the screens show for `O=C(CSc1ncc(-c2ccccc2)nn1)NCc1ccco1`?
PINK1 modulator: 2%[38.3 µM]; Mm-Cpn inhibitor: -1%; 12-LOX inh: -16%; p53 reactivation: 16%; CCT modulator: -92*; ASM inhibitor: -3%

Results for CCOC(=O)C1=C(C)NC(=S)NC1c1ccc(-c2ccc(Cl)cc2)o1 (configuration not stated) ?
PINK1 modulator: 4%; Mm-Cpn inhibitor: -23%; 12-LOX inh: 32µM*; p53 reactivation: -6%; CCT modulator: -2; ASM inhibitor: -11%

Results for S=C(Nc1cccc2ccccc12)N[C@H]1CO[C@H]2[C@@H]1OC[C@H]2OCc1ccccc1 ?
12-LOX inh: 63µM*

Results for CCSc1nnc(NC(=O)[C@@H](NC(=O)c2cccc(C)c2)C(C)C)s1 ?
PINK1 modulator: 2%; Mm-Cpn inhibitor: 1%; 12-LOX inh: 27%; p53 reactivation: 2%; CCT modulator: -4; ASM inhibitor: 0%

How did N#Cc1ccccc1CNc1cccc(Cl)c1F do in these assays?
12-LOX inh: -22%

How did Cn1ccnc1C(NC(=O)Cc1n[nH]c(=O)c2ccccc12)c1ccccc1 (configuration not stated) do in these assays?
12-LOX inh: 25%

What do the screens show for `O=C(CCn1ccc2ccccc21)N1CCN(S(=O)(=O)c2ccccc2F)CC1`?
12-LOX inh: 0%

Results for COc1ccc(/C=C/C(=O)c2cccc(O)c2)cc1 ?
12-LOX inh: -61%

What do the screens show for `COc1ccc(C(=O)NNc2ccccc2)cc1`?
PINK1 modulator: 4%; Mm-Cpn inhibitor: 0%; 12-LOX inh: -12%; p53 reactivation: 1%; CCT modulator: -1

Results for CCOC(=O)c1cc(-c2ccccc2)nn1Cc1cc(CC)no1 ?
PINK1 modulator: 3%; Mm-Cpn inhibitor: 3%; 12-LOX inh: -119%; p53 reactivation: inconclusive; CCT modulator: -2; ASM inhibitor: -7%

What do the screens show for `CCOCCCn1c(SCC(=O)NC2CCCCC2)nc2ccccc2c1=O`?
PINK1 modulator: 4%; 12-LOX inh: 11%; CCT modulator: -86*

How did CCCc1cc(C(N)=O)c(NC(=O)c2ccoc2C)s1 do in these assays?
PINK1 modulator: 9%[38.3 µM]; Mm-Cpn inhibitor: -3%; 12-LOX inh: 32µM*; p53 reactivation: 2%; CCT modulator: -2; ASM inhibitor: -1%

Results for O=S(=O)(c1ccc(=S)[nH]c1)N1CCN(Cc2ccccc2)CC1 ?
PINK1 modulator: 0%; Mm-Cpn inhibitor: 0%; 12-LOX inh: 40µM*; p53 reactivation: -4%; CCT modulator: 0; ASM inhibitor: 0%

How did CCSc1nnc(NC(=O)NC(CC)(C(F)(F)F)C(F)(F)F)s1 do in these assays?
PINK1 modulator: 22µM*; Mm-Cpn inhibitor: 1%; 12-LOX inh: 469%; p53 reactivation: 14%; CCT modulator: -5; ASM inhibitor: -1%

How did O=C(Nc1ccccc1)N1CCCC(c2nn(-c3ccc(Cl)cc3)c(=O)[nH]2)C1 (configuration not stated) do in these assays?
12-LOX inh: 3%

What do the screens show for `C[N+]1(CC(=O)OCCCC2CCCCC2)CCCC1`?
PINK1 modulator: -1%; Mm-Cpn inhibitor: 1%; 12-LOX inh: 2%; p53 reactivation: -2%; CCT modulator: -11; ASM inhibitor: 8%

Results for Cc1ccc(S(=O)(=O)NC[C@H]2O[C@@H](CO)[C@@H](O)[C@H]2N2CCN(c3cccc(C(F)(F)F)c3)CC2)cc1 ?
12-LOX inh: 16µM*

What do the screens show for `CN(C)c1ccc(-c2nc3cnccn3c2Nc2ccc3c(c2)OCCO3)cc1`?
PINK1 modulator: -1%; Mm-Cpn inhibitor: -7%; 12-LOX inh: -3%; p53 reactivation: 6%; CCT modulator: 1; ASM inhibitor: 4%

How did O=C(c1cc([N+](=O)[O-])ccc1N1CCOCC1)N1CCN(c2ccccc2)CC1 do in these assays?
Mm-Cpn inhibitor: 2%; 12-LOX inh: 91%; p53 reactivation: -6%

How did COc1ccc(-c2ccc3c(c2)[C@@H]2C[C@H](N(C)C(=O)C(C)(C)C)[C@H]([C@H](C)O)C(=O)N2CC3)cc1 do in these assays?
PINK1 modulator: -1%; 12-LOX inh: 11µM*; CCT modulator: 0; ASM inhibitor: -3%

Screens (PubChem)
